Measured values from the supplement of paper PMC9334596.
Several values for one entry are separate records, joined by “and”; a condition that tells them apart may be missing. Equal values may be shown once. In all, about 5,300 compounds were measured (“PER2::LUC luminescence relative to vehicle control”: median about 0.96, highest 2% from about 1.3 on). The sample holds the highest values, similar compounds and a random draw of the others, so the mix is not that of the screen.

System: mPer2Luc MEF
Experiment: PER2::LUC luminescence relative to vehicle control (fold of vehicle); higher = higher PER2::LUC reporter signal
Conditions: 10 µM
Outline: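 Compounds from commercial libraries were added at 10 μM to 384-well plates seeded 48 h earlier with ~3000 mPer2Luc mouse embryonic fibroblasts per well. The cells were kept in DMEM with 10% FBS at 37 °C and 5% CO2. Luminescence was read with ONE-Glo 24 h and 30 h after treatment, then an alamarBlue viability assay was run. Values are PER2::LUC luminescence relative to vehicle control, as fold change.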

Structure (SMILES) | PER2::LUC luminescence (time after treatment 24 h) | PER2::LUC luminescence (time after treatment 30 h)
O=C1/C(=C/c2cc(Br)c(O)c(Br)c2)COC/C1=C\c1cc(Br)c(O)c(Br)c1 | 0.259 | 0.258
Cn1c([N+](=O)[O-])cnc1COC(N)=O | 1.15 | 1.27
COc1cc(O)c2c(=O)c(O)c(-c3ccccc3)oc2c1 | 0.99 | 1.06
Cc1nc2ccccc2n1Cc1ccc(Cl)cc1 | 0.361 | 0.307
CC1=C(/C=C/C(C)=C/C=C/C(C)=C\CO)C(C)(C)CCC1 | 1.08 | 1.03
CO/S(=N\S(=O)(=O)c1ccc(Cl)cc1)c1ccc([N+](=O)[O-])cc1 (stereo not given) | 0.994 | 1.22
COc1ccc(-c2oc3ccccc3c(=O)c2OC)cc1 | 0.987 | 1.2
CC(=O)Nc1ncc([N+](=O)[O-])s1 | 1.33 and 1.09 | 0.865 and 1.09
CC1(C)S[C@@H]2[C@H](NC(=O)[C@H](N)c3ccccc3)C(=O)N2[C@H]1C(=O)O | 1.04 and 0.885 | 0.911 and 0.808
COc1cc(-c2ccc(=O)[nH]n2)ccc1OC(F)F | 0.97 | 0.924
COc1cc(-c2coc3cc(O[C@@H]4O[C@H](CO)[C@@H](O)[C@H](O)[C@H]4O)c(OC)c(O)c3c2=O)cc(O)c1OC | 0.773 | 1.31
O=C(/C=C/C=C/c1ccc2c(c1)OCO2)N1CCCCC1 | 1.5 | 1.42
CN1C(=O)C[C@H](C(=O)O)[C@H]1c1cccnc1 | 1.08 | 1.07
C=CC[C@@H]1[C@H](O)CC[C@@]2(C)[C@H]1CC[C@@H]1[C@@H]2CC[C@]2(C)[C@@H]([C@H](C)CCCC(C)C)CC[C@@H]12 | 0.994 | 0.987
CCCCNc1ccc(C(=O)OCCN(C)C)cc1 | 1.04 | 0.965
OC[C@H]1O[C@@H](O[C@H]2[C@H](O)[C@@H](O)[C@@H](O)O[C@@H]2CO)[C@H](O)[C@@H](O)[C@@H]1O | 0.982 | 0.927
Cc1cc2c(cc1Cl)N(C(=O)Nc1ccc(Oc3cccnc3C)nc1)CC2 | 0.924 | 1.03
C[n+]1ccc(C=Cc2ccc3ccccc3c2)cc1 | 0.908 | 1.07
CC(Oc1ccc(Oc2cnc3ccc(Cl)cc3n2)cc1)C(=O)O (stereo not given) | 1.14 | 1.05
NC(=O)c1cccc(-c2cccc(OC(=O)NC3CCCCC3)c2)c1 | 1.27 | 1.36
CCCCN(CCCC)C(=O)CN1C[C@H](c2ccc3c(c2)OCO3)[C@@H](C(=O)O)[C@@H]1c1ccc(OC)cc1 | 2.23 | 2.08
COc1ccc(-c2ccc3cc(C(=O)O)ccc3c2)cc1C12CC3CC(CC(C3)C1)C2 | 1.49 | 1.86
CC(=O)CCCCn1cnc2c1c(=O)n(C)c(=O)n2C | 0.931 | 0.944

Structure (SMILES) | PER2::LUC luminescence (time after treatment 24 h) | PER2::LUC luminescence (time after treatment 30 h)
CCCC(=O)NCCc1c(I)[nH]c2ccc(OC)cc12 | 0.668 | 0.814
O=C1c2ccccc2-n2c1nc1ccccc1c2=O | 0.998 | 0.885
COc1ccc2cc([C@@H](C)C(=O)O)ccc2c1 | 1 | 1.05
O=C(OOC(=O)c1ccccc1)c1ccccc1 | 1.2 | 0.843
CC(C)c1c2cc(-c3ccnc(NC4CCC(NC5CCOCC5)CC4)n3)ccc2nn1C (stereo not given) | 0.008 | 0.002
N#Cc1cc(-c2ccnc(Nc3ccc(N4CCOCC4)cc3)n2)ccc1OC1CCOCC1 | 0.507 | 0.584
C[C@H](NCc1ccc(OCc2cccc(F)c2)cc1)C(N)=O | 1.22 and 1.67 | 1.5 and 1.51
Nc1ccc(-c2nc3ccc(-c4nc5ccc(N)cc5[nH]4)cc3[nH]2)cc1 | 0.876 | 0.866
N#CCC(C1CCCC1)n1cc(-c2ncnc3[nH]ccc23)cn1 (stereo not given) | 1.26 | 1.51
C/C=C/C(=O)N1C(=O)OC[C@@H]1Cc1ccccc1 | 0.864 | 0.846
CCCCC/C=C\CCC(=O)N[C@H]1[C@H](Oc2c3cc4cc2Oc2ccc(cc2Cl)[C@@H](O[C@@H]2O[C@H](CO)[C@@H](O)[C@H](O)[C@H]2NC(C)=O)[C@@H]2NC(=O)[C@H](NC(=O)[C@@H]4NC(=O)[C@H]4NC(=O)[C@@H](Cc5ccc(c(Cl)c5)O3)NC(=O)[C@H](N)c3ccc(O)c(c3)Oc3cc(O)cc4c3)c3ccc(O)c(c3)-c3c(O[C@H]4O[C@H](CO)[C@@H](O)[C@H](O)[C@@H]4O)cc(O)cc3[C@@H](C(=O)O)NC2=O)O[C@H](CO)[C@@H](O)[C@@H]1O | 0.886 | 0.953
C#CCN(C)CCCOc1ccc(Cl)cc1Cl | 1.23 | 1.37
O=C([O-])CN1CCN(CC(=O)[O-])CCN([C@H](CO)[C@H](O)CO)CCN(CC(=O)[O-])CC1.[Gd+3] (racemic) | 1.03 | 1.04
O=c1cc(-c2ccc(O)cc2)oc2cc(O[C@@H]3O[C@H](CO)[C@@H](O)[C@H](O)[C@H]3O)cc(O)c12 | 1.22 | 1.43
CS(=O)(=O)c1ccc(C(=O)Nc2ccc(Cl)c(-c3ccccn3)c2)c(Cl)c1 | 1.17 | 1.14
CNC(=S)NCCSCc1[nH]cnc1C | 1.06 | 1.06
C[C@@H]1CCO[C@H]2Cn3cc(C(=O)NCc4ccc(F)cc4F)c(=O)c(O)c3C(=O)N12 | 1.35 and 1.15 | 1.4 and 1.2
c1ccc(Cc2nc3ccccc3[nH]2)cc1 | 1.17 | 0.971
CC[C@H]1CN(c2nc(N)c(C(N)=O)nc2Cl)CCN1C1CCN(Cc2ccc(Cl)cc2)CC1 | 0.96 | 1.01
COc1ccnc(C[S+]([O-])c2nc3cc(OC(F)F)ccc3[nH]2)c1OC (stereo not given) | 0.944 and 1.32 | 1.01 and 0.991
N[C@@]1(C(=O)O)CN[C@@H](C(=O)O)C1 | 0.997 | 0.949
O=C(NCc1cccc(O)c1)c1cc2cc(F)ccc2[nH]1 | 0.948 | 0.986
